Calls of active or inactive are those of the source. Rule as the data show it, unless noted: active = inhibition above about 33%; inactive = the rest.
What was measured:
[1] = StAR promoter reporter inhibitors, counter-screen for LRH-1 inverse agonist project, cell-based, luminescence, high throughput (AID 651611; in the data active = inhibition above about 28%); conditions: StAR promoter luciferase reporter counterscreen, at 3.6 µM, hits give high values
[2] = biological target: Nuclear receptor subfamily 5 group A member 2 (Homo sapiens) (UniProt O00482); assay: NR5A2 activity suppression in reporter cells – cell-based, luminescence, confirmation (AID 651613; in the data active = inhibition above about 42%;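 also: HEK293T cells co-transfected with LRH-1 and StAR promoter luciferase reporter; 0% = vehicle wells and 100% = parental cells lacking receptor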); conditions: cell-based LRH-1 luciferase reporter, inverse agonism; at 3.6 µM; hits give high values
Sequence of Nuclear receptor subfamily 5 group A member 2 (Homo sapiens) (O00482 whole entry, looked up): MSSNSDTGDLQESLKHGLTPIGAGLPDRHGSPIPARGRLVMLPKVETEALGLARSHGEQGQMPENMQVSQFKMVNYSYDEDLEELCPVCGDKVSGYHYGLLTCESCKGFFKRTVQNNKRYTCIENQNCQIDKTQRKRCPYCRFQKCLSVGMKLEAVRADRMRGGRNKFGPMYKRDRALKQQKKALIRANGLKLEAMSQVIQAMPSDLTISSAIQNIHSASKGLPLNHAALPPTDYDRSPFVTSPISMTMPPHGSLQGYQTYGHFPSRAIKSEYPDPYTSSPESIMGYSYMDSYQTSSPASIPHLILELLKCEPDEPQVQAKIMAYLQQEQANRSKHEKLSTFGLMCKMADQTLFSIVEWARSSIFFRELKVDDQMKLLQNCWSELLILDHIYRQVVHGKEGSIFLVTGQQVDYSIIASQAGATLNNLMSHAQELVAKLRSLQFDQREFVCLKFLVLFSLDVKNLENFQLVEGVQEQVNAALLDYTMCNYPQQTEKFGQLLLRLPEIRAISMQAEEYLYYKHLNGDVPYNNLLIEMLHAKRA

[3] = biological target: Steroidogenic factor 1 (Homo sapiens) (UniProt Q13285); assay: inverse agonism at SF1 nuclear receptor – cell-based, luminescence, high throughput, counter-screen for LRH-1 inverse agonist project (AID 651614; in the data active = inhibition above about 44%;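 also: cells cotransfected with StAR promoter reporter and SF1 expression vector; 0% = vehicle on cells with receptor and 100% = vehicle on cells lacking receptor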); conditions: cell-based SF1 luciferase reporter, at 3.6 µM, hits give high values
Sequence of Steroidogenic factor 1 (Homo sapiens) (Q13285 whole entry, looked up, the tested form may be a part): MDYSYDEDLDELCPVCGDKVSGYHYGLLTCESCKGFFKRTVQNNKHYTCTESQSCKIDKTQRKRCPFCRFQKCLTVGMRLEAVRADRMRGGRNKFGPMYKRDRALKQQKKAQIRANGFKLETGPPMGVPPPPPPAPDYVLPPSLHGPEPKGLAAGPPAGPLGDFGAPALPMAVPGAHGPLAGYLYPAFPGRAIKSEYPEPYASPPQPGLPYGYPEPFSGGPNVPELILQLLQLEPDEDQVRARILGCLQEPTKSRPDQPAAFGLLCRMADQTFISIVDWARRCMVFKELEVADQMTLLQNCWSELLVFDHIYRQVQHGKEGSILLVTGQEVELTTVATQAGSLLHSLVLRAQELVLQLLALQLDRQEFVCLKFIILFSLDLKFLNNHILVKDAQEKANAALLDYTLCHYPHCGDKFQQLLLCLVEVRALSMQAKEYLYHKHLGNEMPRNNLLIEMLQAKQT

[4] = compounds suppressing VP16-driven luciferase signal – cell-based, luminescence, high throughput, counter-screen for LRH-1 inverse agonist project (AID 651615); conditions: Gal4-VP16 luciferase reporter cells, at 3.6 µM, hits give high values
[5] = test system: transactivating tegument protein VP16 (Human herpesvirus 1); assay: compounds suppressing VP16-driven luciferase signal – cell-based, luminescence, single concentration, counter-screen for SRC2 inhibitor project (AID 652007; in the data active = inhibition above about 36%); conditions: cell-based VP16 transactivation luciferase reporter, at 8.9 µM, hits give high values
[6] = biological target: Nuclear receptor coactivator 2 (Homo sapiens) (UniProt Q15596); assay: inhibition of GAL4-SRC2 driven luciferase expression – cell-based, luminescence, HEK293, triplicate, confirmation (AID 652008;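 active = mean inhibition above 46.5%, the solvent-only control mean plus 3 SD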;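 also: 0% = DMSO-treated cells and 100% = Gossypol at 36 µM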); conditions: HEK293 GAL4-SRC2 luciferase reporter, at 8.9 µM, hits give high values
Sequence of Nuclear receptor coactivator 2 (Homo sapiens) (Q15596 whole entry, looked up, the tested form may be a part): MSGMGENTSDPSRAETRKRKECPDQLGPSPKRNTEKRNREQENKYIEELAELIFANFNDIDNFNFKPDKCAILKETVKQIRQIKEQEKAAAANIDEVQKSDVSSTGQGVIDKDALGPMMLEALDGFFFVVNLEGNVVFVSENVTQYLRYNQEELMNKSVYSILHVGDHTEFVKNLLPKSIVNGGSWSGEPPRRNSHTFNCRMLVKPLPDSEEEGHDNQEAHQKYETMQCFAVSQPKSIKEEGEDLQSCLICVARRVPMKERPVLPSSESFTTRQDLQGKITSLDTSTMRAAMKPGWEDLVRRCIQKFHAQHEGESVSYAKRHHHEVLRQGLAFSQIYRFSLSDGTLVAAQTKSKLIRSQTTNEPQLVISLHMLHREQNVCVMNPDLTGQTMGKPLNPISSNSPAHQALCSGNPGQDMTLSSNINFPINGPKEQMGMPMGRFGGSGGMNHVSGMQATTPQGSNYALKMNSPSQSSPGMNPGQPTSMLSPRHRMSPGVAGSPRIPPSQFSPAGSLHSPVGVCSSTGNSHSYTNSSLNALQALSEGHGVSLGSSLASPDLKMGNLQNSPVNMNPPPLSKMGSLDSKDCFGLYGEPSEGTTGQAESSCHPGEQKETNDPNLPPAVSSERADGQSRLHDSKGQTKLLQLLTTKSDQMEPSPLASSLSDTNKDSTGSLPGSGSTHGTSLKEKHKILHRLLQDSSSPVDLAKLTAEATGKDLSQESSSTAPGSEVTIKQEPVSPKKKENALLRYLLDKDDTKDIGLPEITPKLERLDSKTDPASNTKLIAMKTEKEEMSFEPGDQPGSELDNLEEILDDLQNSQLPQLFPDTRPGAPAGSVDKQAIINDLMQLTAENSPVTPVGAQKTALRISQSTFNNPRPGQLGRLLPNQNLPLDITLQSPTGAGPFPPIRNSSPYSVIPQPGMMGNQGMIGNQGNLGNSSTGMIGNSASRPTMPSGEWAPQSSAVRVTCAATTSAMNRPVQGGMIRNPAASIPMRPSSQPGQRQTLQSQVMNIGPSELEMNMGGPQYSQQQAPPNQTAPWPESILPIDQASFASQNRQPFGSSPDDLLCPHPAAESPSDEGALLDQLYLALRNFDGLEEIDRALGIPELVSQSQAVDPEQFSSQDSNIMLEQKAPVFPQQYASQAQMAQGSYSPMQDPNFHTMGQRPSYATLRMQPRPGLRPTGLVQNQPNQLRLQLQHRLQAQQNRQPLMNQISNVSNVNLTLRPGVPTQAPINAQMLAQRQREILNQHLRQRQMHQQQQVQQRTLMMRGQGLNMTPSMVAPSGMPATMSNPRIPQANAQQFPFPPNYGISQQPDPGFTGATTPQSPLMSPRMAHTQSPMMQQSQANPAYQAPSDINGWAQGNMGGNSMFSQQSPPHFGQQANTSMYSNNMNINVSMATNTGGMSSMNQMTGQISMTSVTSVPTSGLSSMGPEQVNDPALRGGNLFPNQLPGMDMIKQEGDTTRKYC

Measured: inhibition

CCOC(=O)c1ccc(NC(=O)CSc2nnc(COc3ccccc3OC)n2C)cc1
inactive: [1] -2.53% | [2] 40.4% | [3] 35.7% | [4] -6.59%

N#CC(=C1C=CC(=NO)C(Cl)=C1)c1ccccc1
active: [2] 41.8% | [3] 61.3%
inactive: [1] 26% | [4] 22.2% | [5] -5.64% | [6] 20.3%

O=C(CCl)N(c1ccccc1)c1c[nH]c2ccccc12
active: [1] 62.4% | [2] 55.8%
inactive: [3] 38.5% | [4] 18.8% | [5] 21.6% | [6] 17.9%

CC1=C(CO)C(=O)OC([C@@H](C)C2CC[C@H]3C4C[C@H]5O[C@]56[C@@H](O)C=CC(=O)[C@]6(C)C4CC[C@]23C)C1 (stereo not given in full)
active: [1] 67.7% | [2] 66.2% | [3] 79.8% | [4] 79.6% | [5] 53.8%
inactive: [6] 41.6%

COc1ccc(-c2cc(-c3nc4ccccn4c3NCc3ccccc3)ccc2OC)cc1
active: [1] 95.2% | [2] 109% | [3] 97.3% | [4] 98.7% | [5] 96.8% | [6] 98.3%

COc1ccc(CCNc2ncnc3sc(C)cc23)cc1OC
active: [1] 35.5% | [2] 90.1% | [3] 57.7% | [4] 57.9%
inactive: [5] 16.6% | [6] 25.8%

COc1ccc(NC(=O)/C(Cl)=C(/Cl)S(=O)Cc2ccccc2)cn1 (stereo not given)
active: [1] 56.1% | [2] 87.8% | [3] 78.2% | [4] 94.5% | [5] 95.8% | [6] 100%

O=C(CCl)Nc1cc2[nH]c(=O)[nH]c2cc1Br
active: [1] 71.3% | [2] 78.6% | [3] 79.1% | [5] 76.5% | [6] 74.7%
inactive: [4] 2.89%

Cc1nnsc1C(=O)NC1CCCc2c1cnn2-c1ccc(C(C)(C)C)cc1 (stereo not given)
active: [1] 29.2% | [2] 50.7% | [3] 63.2% | [4] 50.6%
inactive: [5] 13.8% | [6] 31.2%

c1ccc2c(c1)CCN(c1ncnc3c1[nH]c1ccccc13)C2
inactive: [1] 25.5% | [5] 25.4% | [6] 40.2%
active: [2] 68.5% | [3] 69.5% | [4] 58.2%

CCN(CC)CCC(=O)N1C/C(=C/c2ccccc2)C(=O)/C(=C\c2ccccc2)C1
active: [1] 57.8% | [2] 84.4% | [3] 86.8% | [4] 76.2% | [5] 84.8%
inactive: [6] 23.6%

CCCCCc1c(CC)ncn1CCc1ccccc1OC
active: [4] 31.8%
inactive: [1] -2.24% | [2] 23.2% | [3] 25.2% | [5] 2.9% | [6] 1.53%

O=C(CSc1ncccc1C(=O)O)Nc1ccc2c(c1)OCCO2
inactive: [1] 4.26% | [2] 11.1% | [3] 16.6% | [4] 0.17% | [5] -2.25% | [6] -11.1%

Cc1ccc(C(=O)Sc2cccccc2=O)cc1
active: [1] 98.1% | [2] 107% | [3] 98.6% | [4] 96.8% | [5] 92.9% | [6] 99.2%

Cc1scc(C(=O)N/N=C/c2ccc([N+](=O)[O-])o2)c1C
inactive: [4] 25.1%
active: [1] 42.8% | [2] 76.3% | [3] 73.5% | [5] 62.4% | [6] 68%

CC1C/C(=C/c2ccncc2)C(=O)/C(=C/c2ccncc2)C1 (stereo not given)
inactive: [1] 17.3%
active: [2] 73.6% | [3] 84.2% | [4] 72.9% | [5] 93.7% | [6] 90.8%

COc1ccc(-c2noc(CCCC(=O)NC3CCCC3)n2)cc1
inactive: [1] 15.1%
active: [2] 59.7% | [3] 60.5% | [4] 34.5% | [5] 48.8% | [6] 53.7%

CC1C/C(=C\c2cccnc2)C(=O)/C(=C/c2cccnc2)C1 (stereo not given)
active: [1] 61.9% | [2] 100% | [3] 95.6% | [4] 91.5% | [5] 98% | [6] 93.9%

N#Cc1cccc(C=C(C(=O)c2ccccc2)c2ccccc2)c1
active: [4] 32.6% | [6] 62.2%
inactive: [1] 18.6% | [2] 28.9% | [3] 36.9% | [5] 23%

CCN(Cc1ccc(OC)c(F)c1)C(=O)CCl
inactive: [4] 21.3% | [5] 31.8%
active: [1] 31.7% | [2] 78.7% | [3] 73.3% | [6] 49.5%

COc1cccc(C2=CC(=O)CC(C)(C)C2)n1
active: [2] 61.3% | [3] 58.1% | [4] 45.9%
inactive: [1] 9.54% | [5] -6.05% | [6] 32.9%

COc1ccc(C)cc1NS(=O)(=O)c1ccc(-c2cnc(C3CC3)o2)cc1
inactive: [5] 6.98% | [6] 34.7%
active: [1] 41.5% | [2] 41.9% | [3] 58% | [4] 54.5%

C#CCN(C[C@@H]1[C@@H](OC(=O)Nc2cccs2)[C@@H](OC(=O)Nc2cccs2)Cn2c(=O)ccc(=O)n21)S(=O)(=O)c1ccc(C)cc1
inactive: [5] 26.4%
active: [1] 32% | [2] 54.4% | [3] 54.8% | [4] 36.8% | [6] 88.2%

Cc1ccc(NC(=O)C2=C(c3ccccc3)S(=O)(=O)CCS2(=O)=O)cc1
inactive: [1] 11% | [2] -4.23% | [3] 30.3%
active: [4] 48.5% | [5] 92.8% | [6] 96.9%

COc1ccc(OC)c(N(CCN2C(=O)c3ccccc3C2=O)C(=O)CCl)c1
active: [3] 54% | [6] 57.6%
inactive: [1] 10.9% | [2] 30.5% | [4] 16.1% | [5] 30.9%

C=CC(=O)N1C/C(=C/c2ccccc2)C(=O)/C(=C\c2ccccc2)C1
active: [2] 71.8% | [3] 77.5% | [4] 62.2% | [5] 88.6% | [6] 65.3%
inactive: [1] -2.93%

Cc1ccc(-c2nc(NC(=O)c3nn(C)cc3[N+](=O)[O-])sc2C)cc1
active: [6] 50.5%
inactive: [1] 18.9% | [2] 21.2% | [3] 32.2% | [4] -0.37% | [5] 35.3%

O=C(CCCc1ccccc1)c1ccc2c(c1)OCCO2
active: [1] 62.5% | [3] 55.9% | [5] 54.7% | [6] 73.9%
inactive: [2] 7.99% | [4] 26.2%

O=C(Nc1ccc(Cl)cc1)/C(=C/c1cccc(O)c1)c1nc2ccccc2s1
active: [1] 52% | [2] 78.1% | [3] 78.1% | [4] 71.2% | [5] 48.6% | [6] 80.7%

O=C(CCl)N1CCN(S(=O)(=O)Cc2ccccc2)CC1
inactive: [1] 25.3% | [4] 15.9% | [5] 12.1% | [6] 46.2%
active: [2] 52.9% | [3] 47.5%

O=C(NCCOc1cccnc1)c1ccc(OC2CCN(Cc3ccccn3)CC2)cc1
inactive: [5] 15.9%
active: [1] 90.8% | [2] 105% | [3] 97.6% | [4] 87.7% | [6] 56.5%

CC(=O)c1c(C)[nH]c(C(=O)COc2cc(C)ccc2C(C)C)c1C
inactive: [1] 21.1% | [5] 17.3% | [6] 43%
active: [2] 53.5% | [3] 71% | [4] 50.3%

CN(C)CCC(=O)N1C/C(=C/c2ccccc2)C(=O)/C(=C\c2ccccc2)C1
active: [1] 61.4% | [2] 84% | [3] 86.6% | [4] 77.2% | [5] 86.8% | [6] 55.3%

O=C1/C(=C\c2ccccc2)CN(C(=O)CCN2CCCCC2)C/C1=C/c1ccccc1
inactive: [6] -4.61%
active: [1] 56.7% | [2] 84.7% | [3] 84.8% | [4] 73.7% | [5] 85.7%

CC(C)(C)C(=O)Nc1cc2nn(-c3ccccc3)nc2cc1Cl
active: [1] 48.3% | [3] 43.6% | [4] 50.1% | [5] 88.2% | [6] 90.3%
inactive: [2] 19.3%

CC1CCC/C=C/C(=O)c2c(O)cc(O)cc2CC(=O)O1 (stereo not given)
inactive: [1] 8.63% | [2] 35.8% | [3] 12.9% | [4] 29.1% | [5] 19.4% | [6] 33.2%

CC(C)(C)c1ccc(Oc2ccc(NC(=O)C3CC=CCC3C(=O)O)cc2)cc1 (stereo not given)
inactive: [1] 1.67% | [2] 6.39% | [3] 0.96% | [4] 5.54% | [5] 8.31% | [6] 19.9%

CCCCCCCCCC[n+]1cccc2c3ccccc3ccc21
active: [1] 83.3% | [2] 110% | [3] 96.1% | [4] 95.9% | [5] 48.9% | [6] 58.6%

C=CC(=O)N1C/C(=C/c2ccc(Cl)cc2)C(=O)/C(=C\c2ccc(Cl)cc2)C1
active: [2] 84.7% | [3] 87.8% | [4] 65.8% | [5] 97% | [6] 88.4%
inactive: [1] 17.8%

COc1ccc(NS(=O)(=O)c2ccc3c(c2)OCCO3)cc1OC
inactive: [1] 10.4% | [5] 10.1% | [6] 27.8%
active: [2] 69.7% | [3] 67.5% | [4] 35.5%

CC(=O)NC(c1cccc([N+](=O)[O-])c1)c1ccc2cccnc2c1O (stereo not given)
inactive: [5] 0.91% | [6] 31.1%
active: [1] 85.6% | [2] 100% | [3] 91.2% | [4] 83.9%

O=C1C=CC2(C=C1)O[C@H](Cc1ccccc1)[C@@H](Cc1ccccc1)O2
active: [1] 37% | [2] 83.4% | [3] 73.2% | [4] 72.5% | [5] 94.4% | [6] 63.8%

Reference: PubChem BioAssay
